From PubChem BioAssay (NCI)
This is part of a sample that, as a whole, favours compounds with a hit. Of some 83,000 tested, about 20% had one in any assay.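 Method: cells in 96-well plates; compound added at one concentration; 48 h incubation; percent growth measured; values under 10 scored active.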 Active and inactive are the calls of the source.

What was measured:
Experiment in all cases: NCI-60 one-dose screen, 48 h (100 = growth as untreated, 0 = no growth, -100 = all killed)
Conditions in all cases: 10 µM unless noted
[1] = test system: DU-145 prostate
[2] = test system: K-562 leukemia
[3] = test system: MALME-3M melanoma
[4] = test system: MDA-MB-231 breast
[5] = test system: SF-268 CNS
[6] = test system: SF-295 CNS
[7] = test system: SF-539 CNS
[8] = test system: M14 melanoma
[9] = test system: HCT-15 colon
[10] = test system: SNB-75 CNS
[11] = test system: U251 CNS
[12] = test system: PC-3 prostate
[13] = test system: UACC-62 melanoma
[14] = test system: LOX IMVI melanoma
[15] = test system: SK-MEL-28 melanoma
[16] = test system: RXF 393 renal
[17] = test system: UACC-257 melanoma
[18] = test system: HT29 colon
[19] = test system: SNB-19 CNS
[20] = test system: SK-MEL-5 melanoma

Measured: growth

O=c1[nH]c(=S)[nH]c(=O)n1Cc1cccc2ccccc12
inactive: [1] 116% | [2] 90.1% | [3] 97.3% | [4] 106% | [5] 107% | [6] 77.4% | [7] 103% | [8] 104% | [9] 98.3% | [10] 81.8% | [11] 93.1% | [12] 92.8% | [13] 89.7% | [14] 94.3% | [15] 103%

CCCOC(=O)c1ccc2c(c1)[N+](=O)C(C(=O)c1ccccc1)=C(C(F)(F)F)[N+]2=O
active: [1] -97.2% | [2] -74% | [3] -73.7% | [4] -90.4% | [16] -93.2% | [5] -81.4% | [7] -95% | [17] -94.2% | [8] -70.3% | [9] -65.7% | [18] -92.1% | [19] -88.9% | [12] -91.5% | [13] -92.4% | [14] -74.7% | [15] -96.8%

COc1ccc(CSc2nc3cc(OC)c(OC)cc3c(=O)n2-c2ccc(Cl)cc2)cc1
inactive: [1] 109% | [2] 93% | [3] 107% | [4] 99.9% | [5] 101% | [7] 95.9% | [8] 106% | [9] 98.6% | [18] 112% | [10] 92.9% | [19] 99.8% | [11] 94.2% | [12] 82% | [20] 95.4% | [13] 99.4% | [14] 98% | [15] 107%

COCCOC1=C(Cl)C(=O)c2ccccc2C1=O
inactive: [1] 38.7% | [3] 96.4% | [4] 34.8% | [16] 18.7% | [5] 24.1% | [8] 40.1% | [9] 13% | [18] 99% | [19] 88.4% | [12] 18.7% | [14] 22.1% | [15] 13.7%
active: [2] 8.89% | [7] -10.4% | [17] -17.3% | [10] 8.63% | [11] 8.18%

CC(C)(C)[Si](C)(C)OC1[C@@H](COC(=O)NC(=O)CCl)O[C@@H](n2cnc3c(N)ncnc32)[C@H]1O[Si](C)(C)C(C)(C)C (some centres undefined)
inactive: [1] 46.2% | [4] 35.7% | [16] 64% | [6] 45.7% | [7] 89.8% | [8] 18.4% | [9] 11.8% | [18] 32.3% | [10] 101% | [11] 53.2% | [20] 61.4% | [13] 75.2% | [15] 71.8%
active: [2] -37.6% | [3] -57% | [5] -19.6% | [14] -94%

CN1CCN(c2nc(-c3ccncc3)nc3sc4c(c23)CCCCCC4)CC1
inactive: [1] 91% | [2] 35.5% | [3] 76.8% | [4] 49.2% | [5] 61.2% | [6] 57.2% | [7] 54.4% | [8] 105% | [9] 76.5% | [18] 24.3% | [10] 14.5% | [11] 63.5% | [12] 61.9% | [13] 86.6% | [14] 64.9% | [15] 83.5%

Cc1ccc(S(=O)(=O)N2C/C(=C\c3cc(F)cc(F)c3)C(=O)/C(=C/c3cc(F)cc(F)c3)C2)cc1
active: [1] -61.3% | [2] 2.14% | [3] -62.9% | [4] -29.7% | [5] -40.6% | [7] -39.6% | [8] -50.1% | [9] -31.6% | [18] -48.7% | [10] -41.6% | [19] -61.7% | [12] -60.3% | [20] -59.6% | [13] -91.1% | [14] -94.5% | [15] -80.1%

FC(F)(F)c1ccc2c(c1)n1cnnc1c1nncn21
inactive: [1] 118% | [2] 100% | [3] 106% | [4] 104% | [16] 104% | [5] 117% | [6] 89.2% | [7] 114% | [8] 114% | [9] 111% | [18] 107% | [19] 107% | [12] 98.3% | [20] 98.7% | [13] 110% | [14] 108% | [15] 115%

CC1=CN2C(=NC3=C(CCCC/C3=C\c3ccccc3)C2c2ccccc2)S1 (centres undefined)
inactive: [1] 108% | [2] 98.2% | [3] 89% | [4] 103% | [5] 96.9% | [6] 79.1% | [7] 92.3% | [8] 107% | [9] 94.8% | [18] 91.7% | [10] 82.5% | [12] 99.2% | [13] 83.8% | [14] 97.5% | [15] 107%

COc1ccc(C2OCC(C)(C)CO2)cc1OC
inactive: [1] 107% | [2] 101% | [3] 107% | [4] 103% | [16] 88% | [5] 101% | [7] 104% | [17] 87.5% | [8] 113% | [9] 106% | [18] 109% | [10] 102% | [19] 112% | [14] 95.2% | [15] 121%

CCOC(=O)C1=C(C)N2C(=NC3=C(CCCC/C3=C\c3cc(OC)c(OC)c(OC)c3)C2c2cc(OC)c(OC)c(OC)c2)S1 (centres undefined)
inactive: [1] 86% | [2] 31.2% | [3] 51.8% | [4] 71.9% | [5] 80.6% | [6] 56.5% | [7] 79.9% | [8] 79% | [9] 44.8% | [18] 66.8% | [10] 89.4% | [11] 67.7% | [12] 49.8% | [13] 39.9% | [14] 74.1% | [15] 82.9%

CN([N-]C(=O)CC(=O)[N-]N(C)C(=S)c1ccccc1)C(=S)c1ccccc1.[Cu+2]
active: [1] -74.1% | [2] -29.7% | [3] -90.3% | [4] -89.5% | [16] -91.8% | [5] -67.3% | [7] -69.3% | [17] -92.9% | [8] -58.2% | [9] 2.52% | [18] -77.8% | [10] -96.8% | [19] -96.1% | [11] -99% | [12] -53% | [20] -94.6% | [13] -92.4% | [14] -93.1% | [15] -94.7%

O=C(Nc1nc2ccccc2[nH]1)C(=O)Nc1nc2ccccc2[nH]1
inactive: [1] 114% | [2] 94.1% | [3] 91.4% | [4] 91% | [16] 102% | [5] 102% | [7] 95.8% | [17] 101% | [8] 98.8% | [9] 86.2% | [18] 107% | [10] 93.4% | [19] 101% | [11] 96.5% | [12] 85.7% | [20] 99.2% | [13] 97.5% | [14] 93.5% | [15] 107%

N#Cc1ccc(C(F)(F)F)nc1N1CCC(C(=O)Nc2ccc(Cl)cc2)CC1
inactive: [1] 86.6% | [2] 49.3% | [3] 94.2% | [4] 95.7% | [5] 89% | [6] 65.5% | [7] 100% | [8] 75.2% | [9] 43.9% | [18] 51.5% | [10] 105% | [11] 65.3% | [12] 51% | [13] 84.8% | [14] 43.7% | [15] 87.2%

CNc1ccc(Br)cc1-c1n[nH]c(=O)[nH]c1=O
inactive: [1] 122% | [2] 103% | [3] 110% | [4] 94.2% | [5] 111% | [6] 79.6% | [7] 103% | [8] 100% | [9] 102% | [18] 112% | [10] 77.4% | [11] 96.2% | [12] 99.5% | [13] 105% | [14] 98.6% | [15] 107%

COc1ccc(-c2nc3sc(C)nn3c2-c2nc3cc(C)c(C)cc3[nH]2)cc1
inactive: [1] 101% | [2] 97.2% | [3] 88.3% | [4] 99.6% | [16] 99.5% | [5] 101% | [7] 95% | [17] 100% | [8] 103% | [9] 80.6% | [18] 99.2% | [10] 87.1% | [19] 110% | [11] 103% | [12] 86% | [13] 88.5% | [14] 94.8% | [15] 96%

CCOC(=O)C(CC(c1ccccc1)N1CCCCC1)[N+](=O)[O-] (centres undefined)
inactive: [1] 94.4% | [2] 69.5% | [3] 62% | [4] 86.6% | [16] 100% | [5] 93% | [17] 89% | [8] 82.5% | [9] 74.9% | [18] 95.4% | [10] 86% | [19] 89.5% | [11] 73.7% | [12] 67.2% | [20] 91.2% | [13] 59.9% | [14] 63.8% | [15] 98.8%

CN1CCc2c(c3ccccc3c3ccccc23)C1
inactive: [1] 45.7% | [2] 27.1% | [3] 53.4% | [4] 59.6% | [5] 39.1% | [6] 45.1% | [7] 50.8% | [17] 37.6% | [8] 56.2% | [9] 31.3% | [18] 37.7% | [10] 66.1% | [19] 66.2% | [12] 64% | [13] 61.3% | [15] 87.4%
